The record followed here is PubChem BioAssay (Tox21).

Records with an inconclusive call do not appear. Calls of active or inactive are those of the source. Calls come from the whole dose curve; as a rule, active = well fitted cell-killing curve with a large enough effect in the repeat runs; inconclusive = weak or mixed curves, or effect the other way; inactive = no such curve, though single readings can be large or run the other way.
% is set by controls: 0 for no effect and ±100 for the full control effect.

The nature of this experiment: qHTS assay to identify small molecule antagonists of the sonic hedgehog signaling (Shh) pathway - cell viability counter screen (AID 1259367). Note: nearly all actives have a fitted effect of over 55% in size. The conditions noted are these: NIH/3T3 Gli1-Luc viability, CellTiter-Fluor, 24 h; series mostly up to 92.4 µM; viability change, negative = cytotoxic: at the top concentration. The text has this:
National Center for Advancing Translational Sciences [NCATS]
NIH Chemical Genomics Center [NCGC]
U.S. Environmental Protection Agency [EPA]
National Institutes of Environmental Health Sciences [NIEHS]
National Toxicology Program [NTP]
U.S. Food and Drug Administration [FDA]
The sonic hedgehog (Shh) pathway is essential for normal embryonic development. Dysregulation of the Shh pathway can cause severe developmental defects in organs. Therefore chemicals that interfere with the pathway are potential developmental toxicants. A cell line designated 3T3Gli1-Luc (DMB/OARSA/CFSAN/FDA, Laurel, MD), a NIH/3T3 derived clone containing stably integrated Gli1-Luc reporter is used to detect chemical interference of the Shh pathway, by changes in the expression of the firefly Luc gene under the control of the Gli1 transcriptional response element. This cell line was used to screen Tox21 libraries for identifying and prioritizing the potential developmental toxicants that interfere Shh pathway. Conditioned medium-stimulated mode was used to screen for chemicals inhibiting Shh signaling. The cytotoxicity of the compounds was tested in parallel by measuring the cell viability using CellTiter-Fluor assay system (Promega, Madison, WI) in the same wells.
Tox21 Assay Protocol Summary:
3T3 Gli1-Luc cells were dispensed at 2,000 per well in 5uL of culture medium into white solid bottom 1536-well plates (Greiner Bio-One, Monroe, NC) using a Multidrop Combi (Thermo Scientific, Waltham, MA) dispenser. The assay plates were incubated at 37 C and 5% CO2 for 4hr, and then 23nL of compounds dissolved in DMSO and positive control were transferred using a Pintool station (Wako, San Diego, CA). The compound transfer was followed by the addition of 1ul conditioned medium or assay buffer using two separate tips of Flying Reagent Dispenser (FRD, Aurora Discovery, San Diego, CA). The assay plates were incubated at 37C and 5% CO2 for 24hr. For viability read, after 23hr of compound treatment, 1uL of CellTiter-Fluor reagent (Promega Corporation, Madison, WI) was added to each well of the assay plates using Flying Reagent Dispenser (FRD, Aurora Discovery, San Diego, CA) and incubated the assay plates at 37C for 1hr. The fluorescence signal was quantified using a ViewLux plate reader (Perkin Elmer, Shelton, CT).
(In general: Quantitative high-throughput screening tests each substance at several concentrations.)
Consider `O=C(O)CC(C(=O)O)S(=O)(=O)O` (stereo not given), for which the “viability change, negative = cytotoxic” value was -17.5% (inactive).
The value for `CC1(C)OC[C@@H](COC(=O)CCc2ccc(OC[C@@H](O)CNCCNC(=O)N3CCOCC3)cc2)O1` was 2.68% [at 42.5 µM] (inactive).
Consider `O=S(=O)(O)c1cccc2ccccc12`, for which the “viability change, negative = cytotoxic” value is 3.6% (inactive).
As for `CO[C@@]1(NC(=O)CSC[C@@H](N)C(=O)O)C(=O)N2C(C(=O)O)=C(CSc3nnnn3C)CS[C@@H]21`, the “viability change, negative = cytotoxic” value was 5.78% [at 42.5 µM] (inactive).
For the molecule `NCCCC(N)(C(=O)O)C(F)F` (stereo not given), the “viability change, negative = cytotoxic” value is 3.23% [at 42.5 µM] (inactive).
With `CNC(=O)Nc1ccc(Cl)c(Cl)c1`, the “viability change, negative = cytotoxic” value is 4.36% (inactive).
Regarding `CC(=O)Nc1ccc(OCC(O)CNC(C)C)cc1` (stereo not given), the “viability change, negative = cytotoxic” value was 0.459% [at 42.5 µM] (inactive).
On to `CC(C)c1ccc2ncccc2c1`, for which the “viability change, negative = cytotoxic” value was 3.79% (inactive).
As to `CN1[C@@H]2CC[C@H]1CC(OC(=O)C(O)c1ccccc1)C2` (stereo not given in full), the “viability change, negative = cytotoxic” value was -4.09% [at 42.5 µM] (inactive).
Next, `CC(COc1ccccc1)NN` (stereo not given): 3.66% [at 42.5 µM] (inactive); `CC(C)(N)C#N`: 0.845% (inactive).
The value for `O=C(O)CCSCCC(=O)O` was -1.42% (inactive); that for `CCCOC(=O)CC` was 2.8% (inactive).
Next, `Nc1c2c(nc3c1CCC3)CCCC2`: 2.76% [at 42.5 µM] (inactive).
Take `[O-][n+]1cccc(CO)c1`: the “viability change, negative = cytotoxic” value was 4.8% [at 42.5 µM] (inactive).
The value for `CC1=C(C/C=C(\C)CCC[C@H](C)CCC[C@H](C)CCCC(C)C)C(=O)c2ccccc2C1=O` was 4.8% [at 42.5 µM] (inactive).
As for `C=CCOCC(O)CO` (stereo not given), the “viability change, negative = cytotoxic” value is 3.88% (inactive).
Regarding `Cc1ccc(C(=O)Nc2ccc(S(=O)(=O)O)c3cc(S(=O)(=O)O)cc(S(=O)(=O)O)c23)cc1NC(=O)c1cccc(NC(=O)Nc2cccc(C(=O)Nc3cc(C(=O)Nc4ccc(S(=O)(=O)O)c5cc(S(=O)(=O)O)cc(S(=O)(=O)O)c45)ccc3C)c2)c1`, the “viability change, negative = cytotoxic” value is 4.8% [at 42.5 µM] (inactive).
The value for `CN(C)C(=O)Oc1cccc([N+](C)(C)C)c1` was 1.86% [at 42.5 µM] (inactive).
Next, `Cc1onc(-c2c(Cl)cccc2Cl)c1C(=O)Cl`: 11.1% [at 42.5 µM] (inactive); `CCCCN(CCC(=O)OCC)C(C)=O`: -4% (inactive); `Cc1ccc(-c2ccccc2C#N)cc1`: 4.78% [at 42.5 µM] (inactive).
Next, `CCCCCC(C)N` (stereo not given): 0.475% [at 42.5 µM] (inactive); `CO/N=C(\C(=O)N[C@@H]1C(=O)N2C(C(=O)O)=C(CSc3nc(=O)c(O)nn3C)CS[C@H]12)c1csc(N)n1`: -2.26% [at 42.5 µM] (inactive).
With `CCNS(=O)(=O)c1ccc(C)cc1`, the “viability change, negative = cytotoxic” value was -5.22% (inactive).
The value for `NC(CCC(=O)O)C(=O)O` (stereo not given) was -2.86% (inactive); that for `C=CC(C)(CCC=C(C)C)OC(=O)CC` (stereo not given) was 1.17% (inactive).
The value for `NC(=O)N[C@@H](CCC(=O)O)C(=O)O` was 0.902% [at 42.5 µM] (inactive); that for `CC(=O)c1ccccc1[N+](=O)[O-]` was -12.7% (inactive); that for `NC(=O)NC1N=C([O][Al])NC1=O` (stereo not given) was 6.34% [at 42.5 µM] (inactive).
The value for `CCCCCCC#CC(=O)OC` was 0.259% (inactive); that for `CCCC(C)C(=O)OCC` (stereo not given) was 9.58% (inactive); that for `C[C@@H]1CCC[C@H](C)N1` was 4.08% [at 42.5 µM] (inactive).
As to `COc1ccnc(CS(=O)c2nc3cc(OC(F)F)ccc3[nH]2)c1OC` (stereo not given), the “viability change, negative = cytotoxic” value was -3.14% (inactive).
Regarding `CC(C)NNC(=O)c1ccncc1`, the “viability change, negative = cytotoxic” value was 1.22% [at 42.5 µM] (inactive).
Next, `CCCCCCCC1CCCC1=O` (stereo not given): 2.02% (inactive); `CCCCCCCCCCCCCCC(=O)O`: -0.0185% (inactive); `CC1(C)[C@@H]2CC[C@@]1(C)[C@H](O)C2`: 4.43% (inactive).
The value for `CC(=O)C1CCCCC1=O` (stereo not given) was 3.6% (inactive); that for `Cc1nc(C2CCCCC2)c(-c2ccc(S(N)(=O)=O)c(F)c2)o1` was -0.05% [at 42.5 µM] (inactive).
